For this assay, the target named is Voltage-dependent L-type calcium channel subunit alpha-1D (Homo sapiens) (UniProt Q01668). The experiment in a line: disruptors of CaV1.3 IQ/ICDI domain association – cell-based, HEK293, YFP-IQ/CFP-ICDI FRET, cherry-picks, dose response (AID 1053205).

This note sets out measurements from PubChem BioAssay AID1053205 (Broad Institute, 2014).

Measured potencies and affinities stand elsewhere. Records with an inconclusive call do not appear. Activity calls are given as the source filed them.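 How the source made its calls: active means compounds lowering the FRET ratio whose fitted half-maximal concentration is at most twice their top tested dose; inconclusive means flat partial drop between 30 and 70 percent, or bad fit; inactive means the rest.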

Voltage-dependent L-type calcium channel subunit alpha-1D (Homo sapiens), sequence (Q01668 whole entry, looked up, the tested form may be a part): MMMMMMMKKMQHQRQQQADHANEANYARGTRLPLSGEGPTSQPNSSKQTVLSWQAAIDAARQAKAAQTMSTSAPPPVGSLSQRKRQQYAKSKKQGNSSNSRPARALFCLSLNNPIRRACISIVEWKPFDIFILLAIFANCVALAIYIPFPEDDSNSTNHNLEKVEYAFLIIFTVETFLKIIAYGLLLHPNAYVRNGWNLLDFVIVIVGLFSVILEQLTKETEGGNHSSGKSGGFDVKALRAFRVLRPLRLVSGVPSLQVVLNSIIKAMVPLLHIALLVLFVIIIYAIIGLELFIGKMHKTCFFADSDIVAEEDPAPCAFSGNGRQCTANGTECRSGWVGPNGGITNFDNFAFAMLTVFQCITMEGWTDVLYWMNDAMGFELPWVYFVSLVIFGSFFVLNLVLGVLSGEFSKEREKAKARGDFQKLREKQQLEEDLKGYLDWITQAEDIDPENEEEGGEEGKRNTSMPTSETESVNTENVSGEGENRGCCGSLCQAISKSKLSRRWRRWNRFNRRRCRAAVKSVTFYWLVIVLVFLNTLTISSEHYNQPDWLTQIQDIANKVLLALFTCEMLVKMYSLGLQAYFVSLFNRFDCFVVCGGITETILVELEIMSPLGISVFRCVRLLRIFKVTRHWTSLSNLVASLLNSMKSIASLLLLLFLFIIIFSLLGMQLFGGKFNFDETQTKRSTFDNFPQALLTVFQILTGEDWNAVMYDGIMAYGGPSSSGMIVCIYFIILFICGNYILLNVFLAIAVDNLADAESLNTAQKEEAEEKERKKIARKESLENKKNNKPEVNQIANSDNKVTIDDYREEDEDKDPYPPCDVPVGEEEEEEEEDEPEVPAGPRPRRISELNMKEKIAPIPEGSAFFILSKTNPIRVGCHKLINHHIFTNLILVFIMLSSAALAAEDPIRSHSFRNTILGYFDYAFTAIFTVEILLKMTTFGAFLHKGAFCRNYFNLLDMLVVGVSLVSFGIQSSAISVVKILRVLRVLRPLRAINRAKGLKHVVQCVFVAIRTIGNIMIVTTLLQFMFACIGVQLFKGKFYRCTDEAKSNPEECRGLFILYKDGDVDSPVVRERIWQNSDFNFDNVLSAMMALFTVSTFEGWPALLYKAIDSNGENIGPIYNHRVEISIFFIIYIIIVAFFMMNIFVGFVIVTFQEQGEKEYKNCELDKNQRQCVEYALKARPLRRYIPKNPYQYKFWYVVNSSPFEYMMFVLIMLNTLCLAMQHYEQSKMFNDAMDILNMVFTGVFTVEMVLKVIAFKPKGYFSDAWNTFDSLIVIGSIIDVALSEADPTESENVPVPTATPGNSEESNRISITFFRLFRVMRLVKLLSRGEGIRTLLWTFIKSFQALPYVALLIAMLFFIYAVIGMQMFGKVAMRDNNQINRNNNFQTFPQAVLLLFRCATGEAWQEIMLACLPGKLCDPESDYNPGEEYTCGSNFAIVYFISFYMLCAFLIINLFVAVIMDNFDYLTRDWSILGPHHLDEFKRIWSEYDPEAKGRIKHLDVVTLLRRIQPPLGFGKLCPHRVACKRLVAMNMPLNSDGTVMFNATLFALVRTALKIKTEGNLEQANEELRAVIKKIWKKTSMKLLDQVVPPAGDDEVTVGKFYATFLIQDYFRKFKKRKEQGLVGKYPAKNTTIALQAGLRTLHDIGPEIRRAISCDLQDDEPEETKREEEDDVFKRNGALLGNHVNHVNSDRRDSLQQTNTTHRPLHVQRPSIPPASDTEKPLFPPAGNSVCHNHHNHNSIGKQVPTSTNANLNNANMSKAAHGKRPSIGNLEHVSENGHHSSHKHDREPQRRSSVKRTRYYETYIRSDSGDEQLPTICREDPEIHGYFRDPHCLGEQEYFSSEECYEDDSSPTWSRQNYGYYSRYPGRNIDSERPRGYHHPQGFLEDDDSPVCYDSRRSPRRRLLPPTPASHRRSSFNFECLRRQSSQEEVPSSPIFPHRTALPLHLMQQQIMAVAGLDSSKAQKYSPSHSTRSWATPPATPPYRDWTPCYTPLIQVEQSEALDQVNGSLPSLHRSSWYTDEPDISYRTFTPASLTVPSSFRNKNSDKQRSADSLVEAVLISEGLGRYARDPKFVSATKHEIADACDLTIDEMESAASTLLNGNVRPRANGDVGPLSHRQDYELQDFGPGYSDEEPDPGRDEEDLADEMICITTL

Turning to `CCOC(=O)c1c(C)n(C)c2ccc(OCC(O)CN3CCC(C)CC3)cc12` (stereo unspecified), the result was inactive.
For `CCCOc1ccc(C(=O)NNC(=S)NC(=O)c2ccco2)cc1`, the result was inactive.
For `CCc1nc(SCC(=O)c2ccccc2)c2ccccc2n1`, the result was inactive.
Take `CC(=O)Oc1ccc(C(=O)Nc2cc(C)on2)cc1`: the result was inactive.
Regarding `O=c1[nH]c(Nc2ccccc2Cl)cc2ccccc12`, the outcome was inactive.
On to `COc1c(Cl)cc(-c2noc(C)c2C(=O)NCc2ccc3c(c2)OCO3)cc1Cl`, for which the result was inactive.
For `Cc1c(Nc2c3ccccc3nc3ccccc23)c(=O)n(-c2ccccc2)n1C`, the result was inactive.
With `CNNC(=S)NC1CC2CC1C1C=CCC21` (stereo unspecified) the entry was “inactive”; with `CCN1CCc2c(sc(NC(=O)Nc3ccc(Cl)c(Cl)c3)c2C(N)=O)C1`, “inactive”.
With `Nc1ccc(C#Cc2ccc3c(=O)c4ccccc4oc3c2)cc1` the entry was “inactive”; with `CCC(Sc1nc(N)c(NC(=O)c2ccc(OC)cc2)c(=O)[nH]1)C(=O)O` (stereo unspecified), “inactive”.
With `O=[N+]([O-])c1cccc(Nc2c3ccccc3nc3ccccc23)c1` the entry was “inactive”; with `C=CCN1C(=S)CC(c2ccccc2)=Nc2ccccc21`, “inactive”.
Regarding `CCOc1ccc(S(=O)(=O)Nc2ccc(C(=O)N(CC)CC(=O)NCc3cccs3)cc2)cc1`, the outcome was inactive.
`CCCOc1c(Br)cc(C2C3=C(CCCC3=O)N(C)C3=C2C(=O)CCC3)cc1OC`: the outcome was inactive.
Take `C=CCn1c(=N)c(C#N)cc2c(=O)n3ccccc3nc21`: the outcome was inactive.
`Cc1nc2ccc(S(=O)(=O)Nc3ccc(-c4nc5cccnc5s4)cc3)cc2s1`: the outcome was inactive.
For the molecule `Cn1cnc(S(=O)(=O)Nc2ccc(OC(F)(F)F)cc2)c1`, the result was inactive.
With `O=C(Cc1csc(-c2ccccc2)n1)NCc1ccccc1F` the entry was “inactive”; with `CC(C)c1ccc(/C=C2\Oc3c(ccc(O)c3CN3CCN(C)CC3)C2=O)cc1`, “inactive”; with `CCN(CC)CCN1C2=C(C(=O)CC(C)(C)C2)C(c2cccc(F)c2)C2=C1CC(C)(C)CC2=O`, “inactive”.
Then `COc1ccccc1NS(=O)(=O)c1cc(NC(=O)CCNC(C)=O)ccc1C`, with “inactive”.
With `Cc1cccn2c(=O)c3cc(C(=O)NCc4ccco4)c(=N)n(CCc4ccccc4)c3nc12` the entry was “inactive”; with `Cc1nc(CCNC(=O)Cc2ccc(Cl)cc2)cs1`, “inactive”; with `CC(=O)c1cc2ccc(O)cc2oc1=O`, “inactive”.
Consider `CCOC(=O)c1oc2c(CN3CCN(CCO)CC3)c(O)c(CC)cc2c(=O)c1-c1nc2ccccc2s1`, for which the result was inactive.
With `O=C1CCc2cc(S(=O)(=O)NC(Cc3ccccc3)C(=O)NCCC3=CCCCC3)ccc2N1` (stereo unspecified) the entry was “inactive”; with `CCC(=O)N1C(C(=O)NCc2ccc(OC)cc2)CSC1c1ccc(OC)cc1` (stereo unspecified), “inactive”; with `CN1CCN(c2nc3ccccn3c(=O)c2/C=C(\C#N)S(=O)(=O)c2ccccc2)CC1`, “inactive”.
With `COc1ccc(C2CC(c3ccccc3)=NN2c2ccc(C(N)=O)cc2)cc1` (stereo unspecified), the result was inactive.
`S=c1[nH]c2ccc(Cc3ccc4[nH]c(=S)[nH]c4c3)cc2[nH]1`: the outcome was inactive.
With `CSCCC1(C(=O)O)NC(c2ccccc2O)C2C(=O)N(C(C)C)C(=O)C21` (stereo unspecified) the entry was “inactive”.
On to `Cc1c(C(=O)NCc2ccc3c(c2)OCCO3)sc(=O)n1Cc1ccccc1F`, for which the outcome was inactive.
For the molecule `Cc1c(O)ccc2cc(S(=O)(=O)c3ccccc3)c(=O)oc12`, the outcome was inactive.
As to `Cc1cc(-c2nc3cccnc3s2)ccc1NS(=O)(=O)c1cccs1`, the result was inactive.
In the case of `Cc1cc(-c2ccccc2)c2ccc(NC(=O)C(C)(C)C)nc2n1`, the result was inactive.
